# In the library only some 8% were active in any assay of this set; here they are far more common.
# KB-V1 MDR tox: KB-V1 MDR subline cytotoxicity. KB-V1 MDR cells viability, CellTiter-Glo, 72 h. Potency, µM (titrated, usually from 46.1 µM), actives largely listed as cytotoxic. 400,000 tested, 3.4% active; note: % is set by controls: 0 for no effect and ±100 for the full control effect; nearly all actives have a fitted effect of over 60% in size
#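 In this primary screen, KB-V1 cells overexpressing P-gp are incubated with library compounds (lowest to highest concentration) for 72 h at 37 degrees C before a luminescent ATP viability read.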
# KB-3-1 tox: KB-3-1 parental cell cytotoxicity; KB-3-1 viability, CellTiter-Glo ATP luminescence, 72 h; Potency, µM (doses to about 46.1 µM), actives largely listed as cytotoxic; 400,000 tested, 1.4% active; AID 1347075; note: % is set by controls: 0 for no effect and ±100 for the full control effect; nearly all actives have a fitted effect of over 60% in size
#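 KB-3-1 cells, DMEM (no phenol red) + 10% FBS; compound by pin transfer, 72 h, 37 °C. Readout: CellTiter-Glo luminescence after 10 min. Data normalized, curve-fitted.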
# MCF10A rereplic: induces DNA re-replication in MCF 10a normal breast cells | MCF 10A DNA re-replication, Hoechst nuclear intensity, 48 h | Potency, µM (top dose mostly 46.1 µM), for inactives: at the highest dose activity, positive = re-replication, hits mostly activators | 350,000 tested, 2.9% active | AID 624296; note: % of control where 0% means no effect; nearly all actives have a fitted effect of over 50% in size
# HT1080NT lethal: kills 2HG-producing HT-1080-NT fibrosarcoma cells | HT-1080-NT fibrosarcoma viability, CellTiter-Glo ATP luminescence, 48 h | Potency, µM (highest dose often 46.1 µM), for inactives: at the highest dose activity, negative = less viability, actives largely listed as cytotoxic | 360,000 tested, 1.6% active | AID 686970;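 note: NT is the 2HG producing partner of a matched IDH1 knockdown line; 0% = DMSO-treated cells and -100% = media-only wells without cells; nearly all actives have a fitted effect of over 55% in size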
#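 Luminescent CellTiter-Glo readout after 48 hours of compound exposure at 37 degrees C defined viability of HT-1080-NT cells. Activity was normalized to DMSO wells and cell-free media wells; concentration-response curves were fitted and assigned curve classes.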
# SW480 rerep: DNA re-replication induction in SW480 cells; SW480 DNA re-replication, Hoechst DNA content imaging, 48 h; Potency, µM (series often up to 46.1 µM), for inactives: at the highest dose re-replication activation, usual class: activators; 340,000 tested, 1.8% active; note: % of control where 0% means no effect; nearly all actives have a fitted effect of over 55% in size
#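 Treated cells incubate 48 hr (37 C, 5% CO2), are stained 40 min with Hoechst, and nuclear fluorescence is enumerated; a rise in nuclei with high DNA signal marks re-replication.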
# HT1080 IDH1KD tx: HT-1080 IDH1 knockdown cell toxicity (counter line); Potency, µM (top dose mostly 46.1 µM), for inactives: at the top dose activity, negative = toxicity, usual class: cytotoxic; 360,000 tested, 2% active; AID 686971; HT-1080 IDH1 knockdown viability, ATP luminescence, 48 h;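 note: 0% = DMSO wells and -100% = cell-free medium wells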
#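 In this qHTS, HT-1080 cells depleted of IDH1 are exposed for 48 h at 37 °C to compound titrations. Toxicity is scored from CellTiter-Glo luminescence, with DMSO as full viability and medium alone as none.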
# The depositor's hits bear a star; i = inactive; ? = inconclusive; / = no result shown; ! = a repeat was not active; [ ] = dose if it differs, or a comment. Calls come from the whole dose curve; as a rule, active = well fitted curve in the direction sought with a large enough effect; inconclusive = small, poorly fitted or top-dose-only effect, or another doubt; inactive = no such curve, though single readings can be large; an effect the other way counts as inactive or inconclusive. Potency is the fitted concentration of half-maximal effect.
SMILES,KB-V1 MDR tox,KB-3-1 tox,MCF10A rereplic,HT1080NT lethal,SW480 rerep,HT1080 IDH1KD tx
COc1ccccc1N1CCN(Cc2c(F)cccc2F)CC1,15µM*,i,-1%,19%,1%,-26%
COc1ccc(NC(=O)c2c(C)nn(Cc3ccccc3Cl)c2Cl)cc1Cl,i,i,16µM*,-2%,-5%,4%
c1cc2c(cc1NC1=NCCO1)CCCC2,?,15µM*,?,?,?,?
CCN(CC)c1ccc(N=Cc2c(O)n(-c3ccccc3C)c(=O)[nH]c2=O)cc1,i,i,-6%,?,3%,?
CCN[C@]1(c2cccs2)CCCCC1=O,/,/,0%[20.6 µM],/,1%[20.6 µM],/
Cc1cc(NC(=O)c2cccn(Cc3cccc([N+](=O)[O-])c3)c2=O)no1,i,i,/,/,/,/
O=c1c2ccccc2c(C=Nc2ccc(O)cc2)c(O)n1Cc1ccccc1,?,i,?,2%,21µM*,-2%
N#Cc1cc2c(nc1SCC(=O)Nc1cc(Cl)ccc1Cl)C1CCN2CC1,4.1µM*,?,0.58µM*,?,?,?
CCCCCn1c(=O)c(C(=O)Nc2ncccc2C)c(O)c2ccccc21,5.2µM*,i,2%,18µM*,?,21µM*
O=[N+]([O-])c1c(Cl)c(Cl)c(Cl)c(Cl)c1Cl,i,i,0%,/,-3%,/
O=c1c2ccccc2nc(/C=C/c2ccc3c(c2)OCO3)n1-c1cccc(O)c1,?,i,?,-15%,/,-11%
O=C(/C=C/c1ccccc1)c1c(O)n(CCc2ccccc2)c(=O)[nH]c1=O,6.5µM*,15µM*,8.2µM*,-11%,?,-22%
COc1ccccc1N1CCN(Cc2ccccc2Cl)CC1,21µM*,i,?,25%,1%,13%
CN(C)c1ccc(/C=C/c2cc[n+](C)c3ccccc23)cc1,16µM*!,2.9µM*!,?,?,?,7.3µM*
CC1OC(C)OC(C)O1 (configuration not stated),/,/,-1%,/,2%,/
CCn1c(CN2CCN(C)CC2)nc2ccccc21,i,i,/,/,/,/
c1ccc(C(c2ccccc2)c2cccnc2)cc1,i,i,7%,0%,5%,-20%
COc1ccc(CNCCc2c[nH]c3ccccc23)c(OC)c1C,?,i,?,?,?,26µM*
Cc1ccnc(NS(=O)(=O)c2cc([N+](=O)[O-])ccc2C)c1,i,i,4%,17%,?,11%
CN(C)c1ccc(/C=C2/C(=O)NC(=O)N(Cc3ccco3)C2=O)cc1,i,i,-2%,7%,-2%,6%
ClCCN(CCCl)c1ccc(C=Cc2ccncn2)cc1,i,i,15µM*,-5%,?,-4%
O=C(O)CCCCC1SCC2NC(=O)NC21 (configuration not stated),i,i,19%,-11%,-88%,1%
CC[n+]1c(/C=C/C=C/c2ccc(N(C)C)cc2)sc2ccccc21,?,1.5µM*,-2%,5.8µM*,-11%,7.3µM*
Cc1cc(NS(=O)(=O)c2ccc(N)cc2)no1,i,i,?,/,0%,/
CN(C)C(=O)Oc1cccc(-c2cn3cc(Cl)ccc3n2)c1,13µM*,i,25%,8%,11%,-1%
SMILES,KB-V1 MDR tox,KB-3-1 tox,MCF10A rereplic,HT1080NT lethal,SW480 rerep,HT1080 IDH1KD tx
O=S(=O)(CCN1CCN(c2ccccn2)CC1)c1ccc(Cl)cc1Cl,i,i,?,1%,3%,5%
CC(C)=CC1C(C(=O)OCc2coc(Cc3ccccc3)c2)C1(C)C (configuration not stated),/,/,?,/,-1%,/
CN(C)C(=O)Oc1ccc(-c2cn3cc(C(F)(F)F)ccc3n2)cc1,i,i,11%,3%,?,23%
FC(F)(F)c1ccccc1CNCCc1c[nH]c2ccccc12,i,i,10µM*,-23%,?,-13%
COc1ccc(-n2c(-c3ccc(C)cc3)nc3ccccc3c2=O)cc1,i,i,6%,0%,-16%,-1%
CC(C)N1C(=O)/C(=C/C=C/c2ccco2)C(=O)N(Cc2ccco2)C1=O,?,?,9.2µM*,?,?,?
O=C1NC(=O)C(=Cc2ccccc2OCCOc2ccc([N+](=O)[O-])cc2)C(=O)N1,i,i,18µM*,?,?,18µM*
COc1ccc(Cl)cc1NC(=O)CSc1ncnc2c1oc1ccccc12,i,i,0%,-1%,-154%,8%
O=c1c2ccccc2nc(-c2ccoc2)n1-c1ccccc1Cl,16µM*,?,4%,-18%,2%,?
N#Cc1cc2c(nc1SCC(=O)Nc1ccc(Cl)cc1)C1CCN2CC1,2.9µM*,?,187%,?,?,?
CCOc1ccccc1-n1c(O)c(C=Nc2ccc(N(CC)CC)cc2)c(=O)[nH]c1=O,?,16µM*,?,?,?,?
Nc1cc(Cl)c2nonc2c1[N+](=O)[O-],?,16µM*,3.3µM*,7.3µM*,?,12µM*
Cc1ccc(NC(=O)CN2C(=O)CN=C(c3ccccc3)c3ccccc32)c(C)c1,i,i,/,/,/,/
Cc1ccc(Cn2cccc(C(=O)Nc3ccc(C)c(Cl)c3)c2=O)cc1,i,?,/,/,/,/
Clc1ccccc1CN1CCN(c2ccccc2)CC1,i,i,?,2%,?,-13%
Cc1cc(/C=C/c2ccnc3ccccc23)ccc1N(CCCl)CCCl,i,?,/,/,/,/
S=c1[nH]nc(C2CC2)n1Cc1ccco1,i,i,0%,?,27%,-20%
CCN1C(=O)C(=C/C=C/c2ccco2)C(=O)N(CC)C1=S,i,i,0%,-7%,5%,-17%
CN1Cc2cccnc2N(C)Cc2cc(Cl)ccc21,16µM*,?,6%,-1%,3%,-5%
Cc1nn(Cc2ccccc2Cl)c(Cl)c1C(=O)O,i,i,-4%,0%,3%,-3%
Nc1c(C(=O)Nc2ccc(Cl)cc2)sc2nc3c(cc12)N1CCC3CC1,7.3µM*,i,/,/,/,/
FC(F)(F)c1nc(N2CCN(c3ccccc3)CC2)nc2c1CCCCC2,i,i,?,-3%,-14%,-13%

# Source: PubChem
